# Results reported in PubChem BioAssay AID743279 (National Center for Advancing Translational Sciences (NCATS), 2014).
# Screen size: about 360,000 compounds; about 17,000 (4.7%) were called active. Another 5% or so got no clear call; they are omitted. Shown is part of a subset that was picked to be rich in actives. Values without a mark were called inactive. No stated cut-off is given here; in the data, active means activity change below about -50%; inconclusive means mostly about -30% to -49%; inactive means weaker than that.
# Test: qHTS for Inhibitors of Inflammasome Signaling: IL-1-beta AlphaLISA Primary Screen
# Details: THP-1 LPS/ATP IL-1B secretion, 16 h; at 57.5 µM, hits give low values
# Outline: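 THP-1 cells pretreated 1 hr with compounds (up to 57.5 uM final), then stimulated with LPS (250 ng/mL final) plus ATP (1.25 mM final); secreted IL-1B measured by AlphaLISA after 16 hr, decreased signal indicating inhibition.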
# On the % scale 0 is the no-effect control and ±100 the full control effect.
row,SMILES,activity change
1,CC(CC(=O)C1C(C)C=CCC1(C)C)NNC(N)=O (stereo unspecified),2.93%
2,O=[N+]([O-])c1ccc(O)c(/C=N/Nc2ccccc2[N+](=O)[O-])c1,-51.4% (active)
3,Cc1ccc(Nc2c(O)nc[nH]c2=O)cc1C,13.4%
4,CCOc1cc(/C=N/O)ccc1OCc1ccccc1F,-8.72%
5,CC1(C)CN(CCc2ccccc2)C(=O)[C@H]1CC(=O)Nc1ccc(Br)cc1,0%
6,O=C(Nc1nnc(C2CC2)s1)c1ccccn1,12.6%
7,COc1cccc(/C=C/c2ccc3ccccc3n2)c1OC(C)=O,-103% (active)
8,Cc1cc(C)cc(N(CC(=O)NC2CCCC2)C(=O)CCC(=O)Nc2cc(C)on2)c1,23.6%
9,C=CCN(CC=C)C(=O)COC(=O)c1n[nH]c2ccccc12,18.7%
10,CCCCNC(=O)C[C@@H]1C[C@@]2(C(=O)OCC)CCC=C2N(Cc2cccc3ccccc23)C1=O,-0.516%
11,CS(=O)(=O)/C(C#N)=C/c1cccn1S(=O)(=O)c1ccc([N+](=O)[O-])cc1,-25.1%
12,OC[C@@H]1CN(Cc2ccncc2)C[C@H](n2cnc3c(N4CCN(c5ccccc5)CC4)ncnc32)O1,3.63%
13,COC(=O)C[C@@H]1C=C[C@@H](NC(=O)c2ccc3c(c2)OCO3)[C@@H](CO)O1,7.5%
14,CSc1ncnc2c1ncn2CCCNCC(C)c1ccccc1 (stereo unspecified),17.6%
15,CCCCNC(=O)C(C)N(CCN(C)C)C(=O)CCCCCN1C(=O)NC(c2ccc(Cl)cc2)C(C(=O)OCc2ccccc2)=C1C (stereo unspecified),-52.2% (active)
16,CCOC(=O)C1=C(CSc2nnnn2C)N(C)C(=O)NC1c1ccccc1 (stereo unspecified),25.6%
17,Cc1ccc(-c2c(C)n([O-])c3c([n+]2=O)CCC3)cc1,12.3%
18,CC1(C)OC(=O)C2=C(CC(c3ccccc3)OC2CCc2ccccc2)O1 (stereo unspecified),-7.82%
19,COCCn1cnc2c1c(=O)n(Cc1ccc(Br)cc1)c(=O)n2Cc1ccccc1,-61.2% (active)
20,COc1ccc(/C=C2/SC(=O)N(CCCCCC(=O)Nc3ccccc3C(=O)O)C2=S)cc1,34.4%
21,Fc1ccc(NC(=S)N2CCc3[nH]c4ccccc4c3C2)cc1,11.5%
22,CC(=O)/C(=N\Nc1ccc(Cl)cc1Cl)Sc1cccc2cccnc12,-103% (active)

row,SMILES,activity change
1,COc1ccc2nc(N3CCN(C(=O)c4ccc([N+](=O)[O-])o4)CC3)sc2c1,-88% (active)
2,COc1cc(C(=S)NC2CCCCC2)ccc1O,5.59%
3,CCn1cc(CN2CCC(n3nccc3NC(=O)CCCc3ccccc3)CC2)c(C)n1,40%
4,CC(=O)c1ccc(NC(=O)c2sc3nc4n(c(=O)c3c2C)CCCCC4)cc1,-59.8% (active)
5,Nc1c(Cl)cc(-c2csc(N3CCCC3c3nc4cc(Cl)c(Cl)cc4n3CCOCCO)n2)cc1Cl (stereo unspecified),-4.36%
6,CC(C)(C)c1ccc(S(=O)(=O)NC(=O)C2(C)CCN2C(=O)CC2CC2)cc1 (stereo unspecified),-3.72%
7,Cc1cc(N2CCOCC2)nc2ccc(NC(=S)N3CCN(Cc4ccccc4)CC3)cc12,-70.6% (active)
8,COCCNC(=O)/C(C#N)=C/c1nc(N(C)C)n(-c2ccc(F)cc2)c1Cl,-69.9% (active)
9,CS(=O)(=O)N(CC(=O)N1CCCC1)Cc1ccccc1,4.88%
10,COc1ccc(-c2cc(C(F)(F)F)nc(SCCC(=O)NCc3ccco3)n2)cc1,-20.3%
11,O=C(CCCN1C(=O)CCC1=O)Nc1ccc(Cl)c(C(F)(F)F)c1,3.74%
12,CCOC(=O)c1ccc(NC(=O)c2nc[nH]c2C(=O)NCc2ccccc2)cc1,7.09%
13,COc1ccc(N2CC(C(=O)NCCN3C(=O)S/C(=C\c4cccnc4)C3=O)CC2=O)c(OC)c1 (stereo unspecified),-26.5%
14,Cc1cccc(S(=O)(=O)N(C)C[C@@H]2OCc3cnnn3CCCC(=O)N([C@H](C)CO)C[C@@H]2C)c1,-0.819%
15,COc1ccc(C(=O)NCc2ccc(Cl)cc2)cc1S(=O)(=O)N1CCCC1,-19.3%
16,CC(C)C(=O)Nc1ccc(C(=O)NNC(=O)c2cccs2)cc1,7.36%
17,CCC(CO)Oc1cc(NC(=O)c2cccc(F)c2)c2ncn(C(C)C)c2c1 (stereo unspecified),-4.82%
18,COCCCNC(=O)/C(C#N)=C/c1c(N2CCCCCC2)nc2ccccn2c1=O,-20.1%
19,Cc1ccc2c(C)c(C(=O)N3CCN(c4ccncc4)CC3)oc2c1C,-52.1% (active)
20,O=C(COC(=O)CCc1c[nH]c2ccccc12)Nc1cccc(Cl)c1,8.98%
21,Cc1ccccc1NC(=O)Cn1cc(C(=O)C2CC2)c2ccccc21,16.9%
22,O=C(C1=C[C@H](c2ccc(C(F)(F)F)cc2)C[C@H](OCc2ccc(CO)cc2)O1)N1CCN(Cc2ccccc2)CC1,-80.4% (active)

row,SMILES,activity change
1,OCc1ccc(OCCCOc2cccc3cccnc23)cc1,-1.1%
2,C=CCn1c2ccccc2c2nnc(SCc3[nH]c(=O)[nH]c3C(=O)CCCCC(=O)OCC)nc21,-80.5% (active)
3,COc1cccc(-c2nn(-c3ccccc3)cc2/C=C(\C#N)C(=O)NCCCn2ccnc2)c1,-84% (active)
4,CN(Cc1ccccc1)C(=O)CCC1CCN(C(=O)c2ccco2)CC1,-7.63%
5,CCOC(=O)[C@]12CCCC=C1N(CCC1=CCCCC1)C(=O)[C@H](CC(=O)N1CCOCC1)C2,12.3%
6,CCNC(=S)NNC(=O)C1CCN(Cc2ccccc2)CC1,-12.8%
7,Nc1cccc(-c2cncc(N3CCN(Cc4ccccn4)CC3)n2)c1,-1.3%
8,OCCCNc1nccc(-c2cc(Nc3cccc(Cl)c3)ncn2)n1,-1.28%
9,Cc1nc(Nc2ccccc2C)c2cnn(C)c2n1,5.45%
10,NC(=O)COC(=O)/C=C/c1ccc2ccccc2n1,-101% (active)
11,O=C1COc2ccc(S(=O)(=O)Nc3ccc(OC(F)(F)F)cc3)cc2N1,6.28%
12,COc1cccc(C(O)c2nc(-c3ccc(C)c(C)c3)cs2)c1 (stereo unspecified),27%
13,CC(C)(C)OC(=O)N(Cc1ccccc1)Cc1ccc(OCc2cccc(NC(=O)c3ccccc3)c2)cc1,9.51%
14,CSc1nc2ccc(NC(=O)c3c(F)cccc3F)cc2s1,-101% (active)
15,Cc1c(C#N)c(NC(=O)c2ccccc2)n(Cc2ccccc2)c1C,-78.4% (active)
16,N#C/C(=C\C1=C(N2CCOCC2)C(=C\c2ccccc2)/CC1)C(=O)Nc1ccccc1F,5.35%
17,Cc1cc(C)n2c(Nc3c(C)cccc3C)c(CCc3ccccc3)nc2n1,0%
18,COc1ccc(S(=O)(=O)N2CCSCC2)cc1,0%
19,COc1cc(C(=O)OCC(=O)N(CC(C)C)C2CCS(=O)(=O)C2)ccc1OCC(C)C (stereo unspecified),-19.9%
20,O=C(CCl)Nc1cccc(CP(=O)(c2ccccc2)c2ccccc2)c1,-99.8% (active)
21,O=C(CSc1ncn[nH]1)Nc1ccnc2ccccc12,11%
22,CC(=O)c1ccc(-c2cnc3c(NC=O)cc(-c4cccc(NS(C)(=O)=O)c4)cn23)cc1,-68.2% (active)

row,SMILES,activity change
1,C=CCCC(=O)N1C[C@H]2CON(C)[C@H]2C[C@H]1c1cccc(Nc2ccccc2)c1,-2.63%
2,Cc1ccc(-c2cnc(C(O)c3cc(Cl)cc(Cl)c3)[nH]2)cc1 (stereo unspecified),6.64%
3,COc1ccc(OCCCCN2CCC(C)CC2)cc1,-29.3%
4,Cc1ccc(CNC(=O)Nc2nnc([C@H]3C[C@H](O)[C@@H](CO)O3)s2)cc1,3.84%
5,CCN(CC)CCCNC(=O)CCn1nc(-c2ccc(Cl)cc2)ccc1=O,0.889%
6,O=S1(=O)CC(N2CCN(CCO)CC2)CN1Cc1cn(Cc2ccc(Cl)cc2)nn1 (stereo unspecified),0%
7,COc1cccc(/C=C2/SC(=S)N(CC(=O)NC3C=CS(=O)(=O)C3)C2=O)c1 (stereo unspecified),-11%
8,CCCc1ccc(S(=O)(=O)N2CCN(C(=O)c3cc(C)on3)CC2)cc1,21.7%
9,CCOc1ccc(N2C(=O)CC(N(CCc3ccc(OC)c(OC)c3)C(=S)Nc3ccccc3)C2=O)cc1 (stereo unspecified),44.8%
10,O=C(COC(=O)c1cc(-c2cccs2)nn1-c1ccccc1)Nc1cc([N+](=O)[O-])ccc1Cl,21.3%
11,C[C@H](CO)N1C[C@H](C)[C@@H](CN(C)C(=O)c2cccc(F)c2)Oc2cc(-c3cncnc3)ccc2S1(=O)=O,3.54%
12,CC(OC(=O)c1cccc(S(=O)(=O)N2CCOCC2)c1)C(=O)NCC1CCCCC1 (stereo unspecified),-2.42%
13,COc1ccc(S(=O)(=O)/N=C2\C=C(NS(=O)(=O)c3ccccc3)C(=O)c3ccccc32)cc1,36%
14,CCOC(=O)NC(=O)/C(C#N)=C\c1ccccc1,3.54%
15,CCC(=O)Nc1nc(OC)cc(OC)n1,5.6%
16,O=C(CSc1ccccc1F)NC1CCS(=O)(=O)C1 (stereo unspecified),-10.4%
17,O=C(c1ccc2nc(N3CCOCC3)sc2c1)N1CCN(c2ccc(Cl)cc2)CC1,1.67%
18,CC(Oc1ccc(Cl)cc1)c1ccnn1S(C)(=O)=O (stereo unspecified),-4.95%
19,CCCCN1C(N)=NC[C@@H]1Cc1ccccc1,5.9%
20,C#CCNC(=O)C[C@@H]1C[C@@]2(C(=O)OCC)CCCC=C2N(Cc2ccco2)C1=O,43.1%
